Laboratory results as given in PubChem BioAssay (NCI).
Values joined by “and” are separate entries in the source; they are usually repeats but may differ in a detail not shown here. Equal entries are not always repeated. Compounds without any hit were thinned out: in the full panel of roughly 79,000, 15% have a hit. Unmarked numbers belong to inactive results. Active and inactive are the calls of the source. Rule as the data show it: active = growth inhibition above about 70%; inactive = the rest.

What was measured:
[1] = NCI Yeast Anticancer Drug Screen. Data for the rad50 strain (AID 155);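 also: 0% = growth of vehicle-only cultures of the same strain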; conditions: S. cerevisiae rad50 strain growth inhibition, stronger effect = higher value
In short: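 Vehicle-treated cultures provide the reference for the growth inhibition reported for compound-exposed, repair-deficient yeast.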

[2] = NCI Yeast Anticancer Drug Screen. Data for the mec2-1 strain (AID 157); conditions: S. cerevisiae mec2-1 strain, stronger effect = higher value
In short: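 Each compound was tested on mec2-1 yeast, a strain altered in DNA damage repair or cell cycle control. Growth inhibition is reported relative to vehicle.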

[3] = NCI Yeast Anticancer Drug Screen. Data for the sgs1 mgt1 strain (AID 161);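 also: 0% = growth of cultures given vehicle only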; conditions: S. cerevisiae sgs1 mgt1 strain, stronger effect = higher value
In short: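 Read-out: growth inhibition vs vehicle controls. Cells: mutant yeast strain deficient in DNA damage repair.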

[4] = NCI Yeast Anticancer Drug Screen. Data for the cln2 rad14 strain (AID 165);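 also: 0% = growth equal to vehicle treated cultures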; conditions: S. cerevisiae cln2 rad14 strain, stronger effect = higher value
In short: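 Test compounds were added to cln2 rad14 yeast cultures; inhibition of growth was then determined by comparison with vehicle treatment.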

[5] = NCI Yeast Anticancer Drug Screen. Data for the bub3 strain (AID 167); conditions: S. cerevisiae bub3 mutant strain, stronger effect = higher value
In short: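 Mutant yeast screening strain plus compound; vehicle-treated cultures serve as the 0% inhibition reference.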

[6] = NCI Yeast Anticancer Drug Screen. Data for the mlh1 rad18 strain (AID 175); conditions: S. cerevisiae mlh1 rad18 strain growth inhibition, stronger effect = higher value
In short: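 Inhibition values reflect reduced growth of mutant yeast versus vehicle-treated controls following compound exposure; the mutations affect DNA damage repair.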

[7] = at 5.0 µM (retest, dose inferred, filed as 0.5)
[8] = at 50.0 µM (retest, dose inferred, filed as 5.0)

SMILES | growth inhibition [1, 7] | growth inhibition [1, 8] | growth inhibition ([1]; at 50.0 µM) | growth inhibition [2, 7] | growth inhibition [2, 8] | growth inhibition ([2]; at 50.0 µM) | growth inhibition [3, 7] | growth inhibition [3, 8] | growth inhibition ([3]; at 50.0 µM) | growth inhibition [4, 7] | growth inhibition [4, 8] | growth inhibition ([4]; at 50.0 µM) | growth inhibition [5, 7] | growth inhibition [5, 8] | growth inhibition ([5]; at 50.0 µM) | growth inhibition [6, 7] | growth inhibition [6, 8] | growth inhibition ([6]; at 50.0 µM)
C=CCC(O)c1ccc(C(C)C)cc1 (configuration not stated) | 3% | 7% | 18.9% and -7.9% | 1% | -3% | -7.55% and -1.05% | -2% | 1% | -5.65% and 13.1% | -3% | 0% | -5% and 16.4% | 10% | 16% | -2.85% and -2.2% | 0% | 7% | 15.4% and -13.9%
O=C(NCCCCCCNC(=O)n1cc(F)c(=O)[nH]c1=O)NCCCOCCOCCOCCOCCOCCOCCOCCOCCOCCOCCOCCOCCOCCOCCOCCOCCOCCOCCOCCOCCOCCCNC(=O)C(O)C(O)C(OC1OC(CO)C(O)C(O)C1O)C(O)CO (configuration not stated) | 11% | 95% (active) | 74.3% (active) | 7% | 78% (active) | 89% (active) | 30% | 81% (active) | 81.5% (active) | 16% | -5% | 27.1% | 1% | 4% | 48.4% | 19% | 97% (active) | -10.2%
CC(=O)OCC(=O)[C@H]1CC[C@H]2[C@@H]3CC=C4C[C@@H](O)CC[C@]4(C)[C@H]3CC[C@]12C | 54% | 91% (active) | 89.8% (active) | 33% | 91% (active) | -5.65% | 60% | 94% (active) | 48.5% | 18% | 95% (active) | 55.8% | 23% | 91% (active) | -17.4% | 65% | 95% (active) | 81.1% (active)
Cc1ccc(C(C)C)c2c1CN(CCN1COc3c(C(C)C)ccc(C)c3C1)CO2 | -3% | 2% | -3.9% | 0% | 3% | 6.8% | -3% | -1% | -13.8% | -4% | 1% | -11.2% | -1% | -2% | -2.95% | -1% | 4% | -8.65%
